Drawing on ChEMBL document CHEMBL2218924, “A broad activity screen in support of a chemogenomic map for kinase signalling research and drug discovery” (Biochem J, 2013), this text covers residual activity for 13 compounds.

Each structure is given as a SMILES string.

For test [1], the target named is Ribosomal protein S6 kinase beta-1 (Homo sapiens) (UniProt P23443). To be noted: at 1 µM.
For test [2] the target is unchanged. To be noted: at 10 µM.
Test [3] concerns the target Serine/threonine-protein kinase Nek6 (Homo sapiens) (UniProt Q9HC98). Particulars: at 1 µM.
The target is the same in test [4]. Particulars: at 10 µM.
The target in test [5] is Serine/threonine-protein kinase Nek7 (Homo sapiens) (UniProt Q8TDX7). To be noted: at 1 µM.
The target is the same in test [6]. To be noted: at 10 µM.
Test [7] addresses T1, Serine/threonine-protein kinase NLK (Homo sapiens) (UniProt Q9UBE8).
T1 sequence (whole entry): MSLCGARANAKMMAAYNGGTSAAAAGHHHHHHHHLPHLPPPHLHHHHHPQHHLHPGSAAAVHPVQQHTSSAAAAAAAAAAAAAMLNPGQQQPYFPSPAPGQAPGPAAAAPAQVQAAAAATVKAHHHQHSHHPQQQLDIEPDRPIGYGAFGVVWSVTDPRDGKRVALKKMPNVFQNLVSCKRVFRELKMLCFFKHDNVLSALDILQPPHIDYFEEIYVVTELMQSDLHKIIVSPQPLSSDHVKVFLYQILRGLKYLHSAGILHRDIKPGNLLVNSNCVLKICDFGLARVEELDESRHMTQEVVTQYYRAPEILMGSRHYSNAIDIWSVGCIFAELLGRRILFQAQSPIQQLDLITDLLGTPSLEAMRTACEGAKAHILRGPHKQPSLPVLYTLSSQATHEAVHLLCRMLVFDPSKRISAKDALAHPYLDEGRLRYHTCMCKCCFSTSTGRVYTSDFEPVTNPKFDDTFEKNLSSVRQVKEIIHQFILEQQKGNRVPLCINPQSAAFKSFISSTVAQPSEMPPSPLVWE
To be noted: at 1 µM.

In test [8] the target is T1, Serine/threonine-protein kinase NLK (Homo sapiens). To be noted: at 10 µM.
In test [9] the target is Serine/threonine-protein kinase PAK 2 (Homo sapiens) (UniProt Q13177). Particulars: at 1 µM.
Test [10] has the same target. To be noted: at 10 µM.
Test [11] concerns the target Serine/threonine-protein kinase PAK 4 (Homo sapiens) (UniProt O96013). Particulars: at 1 µM.
Test [12] shares this target. To be noted: at 10 µM.
The target in test [13] is Serine/threonine-protein kinase PAK 5 (Homo sapiens) (UniProt Q9P286). Particulars: at 1 µM.
Test [14] shares this target. Particulars: at 10 µM.
In test [15] the target is Serine/threonine-protein kinase PAK 6 (Homo sapiens) (UniProt Q9NQU5). Particulars: at 1 µM.
Test [16] has the same target. To be noted: at 10 µM.
Test [17] deals with PAS domain-containing serine/threonine-protein kinase (Homo sapiens) (UniProt Q96RG2). Particulars: at 10 µM.
The target in test [18] is Activated CDC42 kinase 1 (Homo sapiens) (UniProt Q07912). Particulars: at 1 µM.
Test [19] shares this target. To be noted: at 10 µM.
For test [20], the target named is ALK tyrosine kinase receptor (Homo sapiens) (UniProt Q9UM73). To be noted: at 1 µM.
Sequence of ALK tyrosine kinase receptor (Homo sapiens) (Q9UM73 19-1620 limits assumed): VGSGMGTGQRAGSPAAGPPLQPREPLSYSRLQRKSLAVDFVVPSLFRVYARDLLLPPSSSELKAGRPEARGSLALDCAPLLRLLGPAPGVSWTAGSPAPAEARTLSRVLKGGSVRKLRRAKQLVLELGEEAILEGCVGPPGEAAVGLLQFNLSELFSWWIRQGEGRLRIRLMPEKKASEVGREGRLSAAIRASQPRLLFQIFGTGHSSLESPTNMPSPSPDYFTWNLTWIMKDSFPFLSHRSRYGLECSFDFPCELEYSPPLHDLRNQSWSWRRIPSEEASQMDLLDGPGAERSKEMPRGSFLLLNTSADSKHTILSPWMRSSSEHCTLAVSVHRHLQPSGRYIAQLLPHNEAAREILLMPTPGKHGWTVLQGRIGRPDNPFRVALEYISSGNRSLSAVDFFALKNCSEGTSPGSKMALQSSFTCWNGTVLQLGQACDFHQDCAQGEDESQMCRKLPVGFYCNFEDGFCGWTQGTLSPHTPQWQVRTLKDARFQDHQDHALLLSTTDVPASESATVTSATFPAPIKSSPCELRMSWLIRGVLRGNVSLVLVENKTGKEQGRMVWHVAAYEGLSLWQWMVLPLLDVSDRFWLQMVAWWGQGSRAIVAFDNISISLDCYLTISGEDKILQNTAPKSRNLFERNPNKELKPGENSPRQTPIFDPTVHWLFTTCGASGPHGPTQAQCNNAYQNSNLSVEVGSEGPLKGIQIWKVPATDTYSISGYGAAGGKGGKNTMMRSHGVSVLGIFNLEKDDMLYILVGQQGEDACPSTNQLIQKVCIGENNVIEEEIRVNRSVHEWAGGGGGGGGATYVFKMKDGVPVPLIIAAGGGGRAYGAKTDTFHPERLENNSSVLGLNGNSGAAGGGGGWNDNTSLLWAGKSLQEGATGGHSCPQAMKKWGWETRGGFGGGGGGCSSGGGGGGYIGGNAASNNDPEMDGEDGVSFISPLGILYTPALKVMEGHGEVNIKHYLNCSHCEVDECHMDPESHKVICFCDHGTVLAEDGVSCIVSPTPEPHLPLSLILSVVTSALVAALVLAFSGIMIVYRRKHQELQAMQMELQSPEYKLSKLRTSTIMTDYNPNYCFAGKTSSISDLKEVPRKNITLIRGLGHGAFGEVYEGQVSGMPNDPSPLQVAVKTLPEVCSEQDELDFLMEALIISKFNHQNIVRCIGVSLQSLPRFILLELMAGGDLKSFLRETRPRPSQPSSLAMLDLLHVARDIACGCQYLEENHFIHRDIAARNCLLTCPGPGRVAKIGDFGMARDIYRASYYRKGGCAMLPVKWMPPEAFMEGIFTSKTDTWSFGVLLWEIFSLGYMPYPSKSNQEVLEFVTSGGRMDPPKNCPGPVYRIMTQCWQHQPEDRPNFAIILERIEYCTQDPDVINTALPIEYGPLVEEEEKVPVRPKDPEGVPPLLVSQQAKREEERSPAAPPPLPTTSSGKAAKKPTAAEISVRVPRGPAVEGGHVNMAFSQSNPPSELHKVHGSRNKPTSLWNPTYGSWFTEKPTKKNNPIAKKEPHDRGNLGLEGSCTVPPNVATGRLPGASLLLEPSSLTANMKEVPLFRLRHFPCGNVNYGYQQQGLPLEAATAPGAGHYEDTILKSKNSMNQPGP

Sequence of Serine/threonine-protein kinase PAK 5 (Homo sapiens) (Q9P286 whole entry, looked up): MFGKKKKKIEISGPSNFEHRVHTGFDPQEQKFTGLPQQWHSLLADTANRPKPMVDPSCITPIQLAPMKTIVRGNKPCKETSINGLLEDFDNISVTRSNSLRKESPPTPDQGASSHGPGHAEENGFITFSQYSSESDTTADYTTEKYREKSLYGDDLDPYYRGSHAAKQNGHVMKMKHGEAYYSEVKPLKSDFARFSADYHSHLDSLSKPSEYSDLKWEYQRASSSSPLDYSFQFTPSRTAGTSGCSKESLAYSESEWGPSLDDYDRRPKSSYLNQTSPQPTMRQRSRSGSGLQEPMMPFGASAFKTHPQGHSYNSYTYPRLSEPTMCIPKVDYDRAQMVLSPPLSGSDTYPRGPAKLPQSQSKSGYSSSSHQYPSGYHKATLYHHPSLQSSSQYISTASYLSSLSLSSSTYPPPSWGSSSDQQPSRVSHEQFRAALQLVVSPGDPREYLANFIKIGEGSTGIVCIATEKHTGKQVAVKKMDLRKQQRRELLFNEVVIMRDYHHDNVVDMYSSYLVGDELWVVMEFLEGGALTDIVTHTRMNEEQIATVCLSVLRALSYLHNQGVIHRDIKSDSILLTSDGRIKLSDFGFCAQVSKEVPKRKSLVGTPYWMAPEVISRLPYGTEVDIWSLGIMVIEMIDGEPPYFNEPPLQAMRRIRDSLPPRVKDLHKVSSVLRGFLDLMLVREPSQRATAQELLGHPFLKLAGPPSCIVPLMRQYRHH
Sequence of Serine/threonine-protein kinase PAK 2 (Homo sapiens) (Q13177 whole entry): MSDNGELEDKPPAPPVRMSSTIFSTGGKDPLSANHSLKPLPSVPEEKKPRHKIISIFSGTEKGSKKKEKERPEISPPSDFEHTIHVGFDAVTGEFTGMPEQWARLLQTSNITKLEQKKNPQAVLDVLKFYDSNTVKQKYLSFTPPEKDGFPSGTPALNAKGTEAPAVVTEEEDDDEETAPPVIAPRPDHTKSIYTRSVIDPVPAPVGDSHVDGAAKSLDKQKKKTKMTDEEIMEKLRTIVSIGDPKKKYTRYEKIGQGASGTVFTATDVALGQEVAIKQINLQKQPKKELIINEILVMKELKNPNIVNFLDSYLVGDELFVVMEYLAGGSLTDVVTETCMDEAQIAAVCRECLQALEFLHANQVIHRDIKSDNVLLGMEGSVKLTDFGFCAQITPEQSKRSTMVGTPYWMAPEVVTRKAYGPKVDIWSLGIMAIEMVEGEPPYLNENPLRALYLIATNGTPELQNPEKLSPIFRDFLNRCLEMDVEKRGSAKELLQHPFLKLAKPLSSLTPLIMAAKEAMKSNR
Sequence of Activated CDC42 kinase 1 (Homo sapiens) (Q07912 whole entry, looked up): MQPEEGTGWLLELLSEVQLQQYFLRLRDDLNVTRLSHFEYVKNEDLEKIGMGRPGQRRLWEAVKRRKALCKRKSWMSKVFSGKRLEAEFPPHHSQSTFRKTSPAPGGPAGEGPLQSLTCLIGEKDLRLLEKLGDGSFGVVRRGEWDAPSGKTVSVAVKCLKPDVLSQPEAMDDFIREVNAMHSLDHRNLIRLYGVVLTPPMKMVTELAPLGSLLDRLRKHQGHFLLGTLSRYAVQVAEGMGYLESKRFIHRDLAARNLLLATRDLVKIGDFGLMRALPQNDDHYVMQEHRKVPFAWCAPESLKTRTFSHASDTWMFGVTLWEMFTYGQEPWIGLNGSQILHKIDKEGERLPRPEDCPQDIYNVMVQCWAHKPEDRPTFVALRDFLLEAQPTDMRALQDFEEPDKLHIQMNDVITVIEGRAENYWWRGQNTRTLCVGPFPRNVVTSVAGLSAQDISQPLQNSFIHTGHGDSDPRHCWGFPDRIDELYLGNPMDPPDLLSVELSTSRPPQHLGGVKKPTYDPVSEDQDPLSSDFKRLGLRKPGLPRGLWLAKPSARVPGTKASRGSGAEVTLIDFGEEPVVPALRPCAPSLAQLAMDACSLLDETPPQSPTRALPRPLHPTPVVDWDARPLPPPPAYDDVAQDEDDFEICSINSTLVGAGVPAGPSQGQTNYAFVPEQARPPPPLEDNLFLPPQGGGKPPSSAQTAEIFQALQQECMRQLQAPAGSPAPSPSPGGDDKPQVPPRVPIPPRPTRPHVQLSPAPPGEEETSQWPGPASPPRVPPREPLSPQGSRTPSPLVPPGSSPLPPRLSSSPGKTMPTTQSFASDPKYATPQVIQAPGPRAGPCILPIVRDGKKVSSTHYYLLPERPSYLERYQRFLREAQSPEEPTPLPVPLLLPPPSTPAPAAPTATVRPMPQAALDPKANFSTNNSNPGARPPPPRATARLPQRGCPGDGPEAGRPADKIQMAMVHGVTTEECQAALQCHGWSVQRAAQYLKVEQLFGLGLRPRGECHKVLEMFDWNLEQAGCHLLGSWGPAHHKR
Sequence of Serine/threonine-protein kinase Nek7 (Homo sapiens) (Q8TDX7 whole entry, looked up): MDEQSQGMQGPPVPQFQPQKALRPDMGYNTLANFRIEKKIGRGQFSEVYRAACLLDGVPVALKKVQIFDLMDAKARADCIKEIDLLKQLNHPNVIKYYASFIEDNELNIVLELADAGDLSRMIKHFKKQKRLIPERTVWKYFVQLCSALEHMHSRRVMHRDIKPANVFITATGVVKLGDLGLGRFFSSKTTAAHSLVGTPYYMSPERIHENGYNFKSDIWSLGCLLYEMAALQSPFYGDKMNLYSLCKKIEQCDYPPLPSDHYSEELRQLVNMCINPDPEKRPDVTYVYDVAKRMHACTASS
Sequence of Ribosomal protein S6 kinase beta-1 (Homo sapiens) (P23443 whole entry, looked up): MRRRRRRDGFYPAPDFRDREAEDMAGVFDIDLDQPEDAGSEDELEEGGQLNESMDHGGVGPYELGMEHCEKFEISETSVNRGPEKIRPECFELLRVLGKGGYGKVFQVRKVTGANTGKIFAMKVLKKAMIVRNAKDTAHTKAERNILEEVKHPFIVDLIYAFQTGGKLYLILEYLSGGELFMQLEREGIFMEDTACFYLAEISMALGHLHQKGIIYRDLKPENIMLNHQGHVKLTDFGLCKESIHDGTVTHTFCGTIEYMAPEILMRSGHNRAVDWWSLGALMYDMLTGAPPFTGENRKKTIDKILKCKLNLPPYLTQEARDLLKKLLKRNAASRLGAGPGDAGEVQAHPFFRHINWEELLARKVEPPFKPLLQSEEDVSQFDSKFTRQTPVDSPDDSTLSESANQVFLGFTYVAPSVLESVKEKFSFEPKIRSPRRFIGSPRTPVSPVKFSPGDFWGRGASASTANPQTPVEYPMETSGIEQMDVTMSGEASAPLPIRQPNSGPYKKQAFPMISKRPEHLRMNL
Sequence of Serine/threonine-protein kinase Nek6 (Homo sapiens) (Q9HC98 whole entry): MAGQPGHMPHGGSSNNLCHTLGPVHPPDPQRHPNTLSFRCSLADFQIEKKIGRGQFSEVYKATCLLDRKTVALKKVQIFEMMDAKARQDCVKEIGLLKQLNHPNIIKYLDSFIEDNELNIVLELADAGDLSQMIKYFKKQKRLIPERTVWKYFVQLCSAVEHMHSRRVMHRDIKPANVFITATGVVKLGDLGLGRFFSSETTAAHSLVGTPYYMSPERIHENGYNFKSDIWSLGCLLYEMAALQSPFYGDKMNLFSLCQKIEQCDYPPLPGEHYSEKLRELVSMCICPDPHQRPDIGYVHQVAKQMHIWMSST

On to `CO[C@@H]1[C@H](N(C)C(=O)c2ccccc2)C[C@H]2O[C@]1(C)n1c3ccccc3c3c4c(c5c6ccccc6n2c5c31)C(=O)NC4`, for which the residual activity in test [1] was 4%; in [2], 1%; in [3], 93% (inactive); in test [4] it was 92%; in test [5], 91% (inactive); in test [6] it was 82% (inactive). The residual activity in [7] was found to be 90%; in test [8], 73%; in test [9], 72%; in test [10] it was 50%; in test [11] it was 64%; in test [12], 43%. For the same compound, the residual activity in test [13] was 52%; in test [14], 48%; in [15] it was 49%; in test [16] it was 26%; in test [17], 0%; in test [18], 11%. Further, the residual activity in [19] was -1%; in [20], 32%.

As to `CC(C)n1cnc2c(NCc3ccccc3)nc(NCCCO)nc21`, the residual activity in [1] was 105%; in test [2], 100%; in [3], 107% (inactive); in test [4], 115%; in test [5] it was 101% (inactive); in test [6], 95% (inactive). Besides, the residual activity amounted to 95% in test [7]; 86% in test [8]; 106% in test [9]; 100% in [10]; 97% in test [11]; 80% in test [12]. In addition, the residual activity in [13] amounted to 108%; in test [14], 96%; in [15] it was 95%; in test [16] it was 72%; in test [17] it was 98%; in test [18] it was 76%. The residual activity in test [19] was 58%; in test [20] it was 87%.

With `COc1cc2ncnc(Nc3ccc(Oc4ccccc4)cc3)c2cc1OC`, the residual activity in test [1] is 92%; in test [2], 88%; in test [3], 97% (inactive); in test [4], 118%; in test [5], 97% (inactive); in test [6], 112% (inactive). For the same compound, the residual activity worked out at 96% in test [7]; 82% in test [8]; 98% in test [9]; 87% in test [10]; 94% in test [11]; 80% in test [12]. The residual activity was 108% in [13]; 136% in test [14]; 98% in test [15]; 124% in test [16]; 131% in test [17]; 28% in [18]. The residual activity turned out to be 9% in test [19] and 54% in test [20].

For `CC(C)n1cnc2/c(=N/c3cccc(Cl)c3)nc(NCCO)[nH]c21`, the residual activity in test [1] was 36%; in [2], 15%; in test [3], 118% (inactive); in test [4] it was 98%; in [5] it was 102% (inactive); in [6] it was 84% (inactive). Besides, the residual activity in test [7] was found to be 88%; in [8] it was 70%; in test [9], 109%; in [10], 98%; in [11], 62%; in test [12], 15%. Further, the residual activity worked out at 80% in [13]; 33% in test [14]; 43% in test [15]; 25% in test [16]; 114% in test [17]; 14% in [18]. Also, the residual activity was determined as 5% in test [19] and 81% in test [20].

Turning to `COc1ccc(C(=O)Nc2sc3c(c2C(N)=O)CCCC3)cc1OC`, the residual activity is 106% in test [1]; 83% in test [2]; 90% (inactive) in [3]; 103% in test [4]; 87% (inactive) in test [5]; 83% (inactive) in test [6]. The residual activity in [7] is 88%; in test [8], 90%; in [9] it was 96%; in [10], 90%; in test [11], 92%; in test [12], 86%. The residual activity in test [13] turned out to be 104%; in test [14], 116%; in test [15], 95%; in test [16], 93%; in test [17], 90%; in test [18], 77%. Moreover, the residual activity is 54% in [19] and 56% in test [20].

On to `COc1ccc(S(=O)(=O)N(CCO)c2ccccc2CN(C)C/C=C/c2ccc(Cl)cc2)cc1`, for which the residual activity in test [1] is 97%; in test [2] it was 78%; in test [3], 110% (inactive); in test [4] it was 115%; in test [5] it was 106% (inactive); in test [6], 93% (inactive). In addition, the residual activity is 93% in test [7]; 92% in [8]; 97% in test [9]; 86% in [10]; 94% in test [11]; 93% in test [12]. Further, the residual activity is 100% in test [13]; 77% in test [14]; 105% in test [15]; 64% in test [16]; 87% in [17]; 68% in test [18]. Also, the residual activity in [19] stood at 60%; in [20], 68%.

Consider `Nc1ccc2ncnc(NCCc3ccc(Oc4ccccc4)cc3)c2c1`, for which the residual activity in test [1] is 81%; in test [2], 51%; in [3], 105% (inactive); in [4], 120%; in test [5], 111% (inactive); in test [6], 117% (inactive). The residual activity in test [7] amounted to 111%; in [8], 96%; in test [9], 103%; in test [10], 89%; in test [11] it was 107%; in test [12] it was 87%. For the same compound, the residual activity is 100% in [13]; 81% in test [14]; 95% in test [15]; 84% in [16]; 65% in test [17]; 81% in [18]. Further, the residual activity in test [19] was 55%; in test [20], 81%.

For the compound `C[C@@H](N)[C@H]1CC[C@H](C(=O)Nc2ccncc2)CC1`, the residual activity was 101% in test [1]; 71% in test [2]; 106% (inactive) in [3]; 107% in [4]; 111% (inactive) in test [5]; 112% (inactive) in test [6]. The residual activity in test [7] is 100%; in [8], 101%; in test [9], 106%; in test [10], 104%; in [11] it was 92%; in test [12], 77%. Moreover, the residual activity is 104% in test [13]; 106% in test [14]; 117% in test [15]; 109% in test [16]; 85% in [17]; 97% in [18]. Also, the residual activity in test [19] amounted to 95%; in test [20], 116%.

Take `Ic1cccc(CSc2nnc(-c3ccncc3)o2)c1`: the residual activity in test [1] was 55%; in [2], 32%; in test [3], 113% (inactive); in [4] it was 115%; in [5], 101% (inactive); in test [6], 81% (inactive). Moreover, the residual activity was 89% in test [7]; 89% in [8]; 104% in test [9]; 92% in test [10]; 91% in [11]; 84% in test [12]. In addition, the residual activity was 91% in test [13]; 72% in test [14]; 89% in [15]; 73% in test [16]; 106% in [17]; 75% in test [18]. Besides, the residual activity in test [19] was 60%; in [20], 73%.

As for `O=C1NC(=O)c2c1c1c3ccccc3[nH]c1c1[nH]c3cc(Br)ccc3c21`, the residual activity in [1] is 92%; in [2], 52%; in test [3], 121% (inactive); in test [4], 117%; in [5], 103% (inactive); in [6], 89% (inactive). For the same compound, the residual activity worked out at 82% in test [7]; 93% in [8]; 122% in [9]; 106% in test [10]; 94% in test [11]; 92% in [12]. Besides, the residual activity worked out at 101% in test [13]; 85% in test [14]; 77% in [15]; 58% in [16]; 96% in [17]; 64% in test [18]. Moreover, the results for the residual activity in [19] and in [20] were 61% and 91%, respectively.

As to `O=c1c2ccccc2[nH]c(=S)n1CCN1CCC(=C(c2ccc(F)cc2)c2ccc(F)cc2)CC1`, the residual activity was 79% in [1]; 42% in test [2]; 99% (inactive) in test [3]; 107% in test [4]; 103% (inactive) in test [5]; 94% (inactive) in [6]. Also, the residual activity came to 111% in test [7]; 93% in test [8]; 103% in test [9]; 103% in test [10]; 106% in test [11]; 99% in [12]. Further, the residual activity in test [13] was 84%; in test [14] it was 47%; in test [15] it was 82%; in test [16] it was 41%; in test [17] it was 53%; in test [18] it was 83%. In addition, the residual activity was 70% in [19] and 81% in test [20].

Take `N#Cc1cnc2cnc(NCc3cccnc3)cc2c1Nc1ccc(F)c(Cl)c1`: the residual activity in test [1] is 1%; in test [2], -1%; in test [7], 93%; in [8], 89%; in [9], 103%; in test [10], 90%. Moreover, the residual activity in [11] worked out at 65%; in [12], 18%; in test [13], 11%; in test [14] it was 5%; in test [15], 2%; in test [16] it was 2%. Besides, the residual activity in test [17] came to 63%; in test [18], 3%; in test [19] it was 1%; in [20] it was 90%.

Turning to `c1ccc(-c2n[nH]c3c2oc2ccccc23)cc1`, the residual activity in test [3] was 94% (inactive); in test [5], 94% (inactive); in test [8] it was 85%; in test [11], 95%; in test [12] it was 83%; in test [13], 83%. Moreover, the residual activity in [14] came out at 86%; in test [17] it was 77%; in test [18], 65%; in test [19] it was 51%; in test [20], 84%.
